# Results filed as inconclusive are left out. Active and inactive are the calls of the source. The calls were made as follows, unless noted: active = hit-call score of the fitted dose curve at least 0.9, where 1 is the maximum; inconclusive = response in the unintended direction; inactive = score below 0.9.
# Biological target: Bile acid receptor (Homo sapiens) (UniProt Q96RI1)
# Assay: OT_FXR_FXRSRC1_0480: Odyssey Thera (OT) 8-hour HEK293T Protein-Complementation Assay for Farnesoid X receptor/SRC-1 Co-activator (AID 2283383)
# Details: not given
# In short: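 PCA, HEK293T, 8 h compound exposure; FXR–SRC-1 binding reconstitutes split reporter; fluorescence intensity; positive-direction fit vs DMSO.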
# Bile acid receptor (Homo sapiens), sequence (Q96RI1 whole entry, looked up): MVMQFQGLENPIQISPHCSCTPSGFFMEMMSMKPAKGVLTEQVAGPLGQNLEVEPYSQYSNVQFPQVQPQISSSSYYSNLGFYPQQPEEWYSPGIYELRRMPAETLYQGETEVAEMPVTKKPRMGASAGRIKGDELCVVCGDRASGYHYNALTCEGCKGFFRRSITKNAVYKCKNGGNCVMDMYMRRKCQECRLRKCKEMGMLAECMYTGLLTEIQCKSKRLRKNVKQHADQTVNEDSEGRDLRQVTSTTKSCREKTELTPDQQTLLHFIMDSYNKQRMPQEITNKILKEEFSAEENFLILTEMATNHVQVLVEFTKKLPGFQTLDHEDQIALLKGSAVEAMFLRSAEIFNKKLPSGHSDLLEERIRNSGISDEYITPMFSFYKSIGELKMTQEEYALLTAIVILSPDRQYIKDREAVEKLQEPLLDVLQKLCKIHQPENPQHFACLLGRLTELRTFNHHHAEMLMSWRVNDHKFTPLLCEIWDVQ
SMILES,AC50,outcome
O=C(NC(=O)c1c(F)cccc1F)Nc1ccc(Oc2ccc(C(F)(F)F)cc2Cl)cc1F,56.3 µM (active),
Cc1ccc(C)c2ccccc12,,inactive
c1ccc2c(c1)CCCC2,,inactive

# Biological target: Bile acid receptor (Homo sapiens) (UniProt Q96RI1)
# Assay: OT_FXR_FXRSRC1_1440: Odyssey Thera (OT) 24-hour HEK293T Protein-Complementation Assay for Farnesoid X receptor/SRC-1 Co-activator (AID 2283384)
# Details: not given
# In short: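 Measures ligand-driven FXR–SRC-1 co-activator recruitment in HEK293T via fragment complementation, fluorescence intensity at 24 h. DMSO served as negative control and baseline for gain-of-signal fitting.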
SMILES,AC50,outcome
O=C(NC(=O)c1c(F)cccc1F)Nc1ccc(Oc2ccc(C(F)(F)F)cc2Cl)cc1F,40.8 µM (active),
CC(O)CN(CC(C)O)CC(C)O (centres undefined),,inactive
Nc1cc(Cl)cc(Cl)c1,,inactive
Cc1ccc(C)c2ccccc12,,inactive

# Biological target: Retinoic acid receptor RXR-alpha (Homo sapiens) (UniProt P19793)
# Sequence (P19793 whole entry, looked up): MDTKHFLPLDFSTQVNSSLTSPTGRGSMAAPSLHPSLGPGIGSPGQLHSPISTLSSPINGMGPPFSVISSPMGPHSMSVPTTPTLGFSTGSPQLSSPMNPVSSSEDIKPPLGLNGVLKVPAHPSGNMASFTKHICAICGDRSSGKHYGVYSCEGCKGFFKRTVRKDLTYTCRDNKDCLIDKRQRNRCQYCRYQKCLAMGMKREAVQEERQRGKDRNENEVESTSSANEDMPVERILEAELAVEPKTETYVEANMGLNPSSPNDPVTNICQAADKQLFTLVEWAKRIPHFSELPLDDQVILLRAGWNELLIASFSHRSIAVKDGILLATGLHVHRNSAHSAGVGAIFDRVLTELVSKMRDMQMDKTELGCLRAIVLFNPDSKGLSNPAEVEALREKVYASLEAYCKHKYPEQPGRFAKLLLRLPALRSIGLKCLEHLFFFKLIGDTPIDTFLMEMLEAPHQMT
# Assay: OT_NURR1_NURR1RXRa_0480: Odyssey Thera (OT) 8-hour HEK293T Protein Complementation Assay for Nurr1/retinoid X receptor (RXR) (AID 2283385)
# Details: not given
# In short: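 Interaction of bait and prey reconstitutes a functional reporter, whose fluorescence was measured in HEK293T cells dosed with compound for 8 hours. Signal gain relative to DMSO defined the single endpoint.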
SMILES,outcome,AC50
CC1CCCC1.[C-]#[O+].[C-]#[O+].[C-]#[O+].[Mn],inactive,
CC(=O)C=Cc1ccccc1,,1.12 µM (active)
CCC(=O)c1ccc(Cl)cc1,inactive,
CN(C)N,inactive,
Nc1ccc(Cl)c(Cl)c1,inactive,
O=C(O)CCl,inactive,
CC(O)CN(CC(C)O)CC(C)O (centres undefined),inactive,
Nc1cc(Cl)cc(Cl)c1,inactive,
Cc1ccc(C)c2ccccc12,inactive,
C=CCO,inactive,
CC(=O)c1cc2c(cc1C)C(C)(C)C(C)CC2(C)C (centres undefined),,82.1 µM (active)
c1ccc2c(c1)CCCC2,inactive,
CCOC(=O)C1OC1(C)c1ccccc1 (centres undefined),inactive,

# Biological target: Retinoic acid receptor RXR-alpha (Homo sapiens) (UniProt P19793)
# Assay: OT_NURR1_NURR1RXRa_1440: Odyssey Thera (OT) 24-hour HEK293T Protein Complementation Assay for Nurr1/retinoid X receptor (RXR) (AID 2283386)
# Details: not given
# In short: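 Steps: fragment-tagged Nurr1 and RXRα expressed in HEK293T; compounds added; after 24 h, complemented reporter quantified by fluorescence intensity; signal increase over DMSO fitted as the single endpoint.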
SMILES,AC50,outcome
O=C(NC(=O)c1c(F)cccc1F)Nc1ccc(Oc2ccc(C(F)(F)F)cc2Cl)cc1F,31.3 µM (active),
CC1CCCC1.[C-]#[O+].[C-]#[O+].[C-]#[O+].[Mn],,inactive
CC(=O)C=Cc1ccccc1,,inactive
CCC(=O)c1ccc(Cl)cc1,,inactive
Nc1ccc(Cl)c(Cl)c1,,inactive
CC(O)CN(CC(C)O)CC(C)O (centres undefined),,inactive
Nc1cc(Cl)cc(Cl)c1,,inactive
O=[N+]([O-])c1ccc(Cl)cc1,,inactive
C=CCO,,inactive
CC(=O)c1cc2c(cc1C)C(C)(C)C(C)CC2(C)C (centres undefined),,inactive
CCOC(=O)C1OC1(C)c1ccccc1 (centres undefined),,inactive

# Biological target: Peroxisome proliferator-activated receptor gamma (Homo sapiens) (UniProt P37231)
# Sequence (P37231 whole entry, looked up): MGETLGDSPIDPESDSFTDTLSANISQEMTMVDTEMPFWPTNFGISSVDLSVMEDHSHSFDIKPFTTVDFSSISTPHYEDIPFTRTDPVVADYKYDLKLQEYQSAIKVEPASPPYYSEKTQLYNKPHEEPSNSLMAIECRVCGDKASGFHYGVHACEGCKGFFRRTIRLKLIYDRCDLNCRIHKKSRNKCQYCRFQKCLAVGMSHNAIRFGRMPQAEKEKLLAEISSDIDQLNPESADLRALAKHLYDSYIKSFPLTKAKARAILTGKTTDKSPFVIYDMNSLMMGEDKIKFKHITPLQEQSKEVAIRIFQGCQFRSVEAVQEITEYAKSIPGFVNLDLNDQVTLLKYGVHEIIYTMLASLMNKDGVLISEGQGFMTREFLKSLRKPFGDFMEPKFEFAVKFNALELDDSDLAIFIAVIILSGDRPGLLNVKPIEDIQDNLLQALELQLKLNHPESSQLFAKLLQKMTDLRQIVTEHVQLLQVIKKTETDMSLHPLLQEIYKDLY
# Assay: OT_PPARg_PPARgSRC1_0480: Odyssey Thera (OT) 8-hour Protein-Complementation Assay for Peroxisome Proliferator-activated Receptor Gamma / SRC-1 Co-activator (AID 2283387);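 also: nuclear to cytoplasmic split Venus YFP fluorescence ratio reporting PPARg SRC-1 interaction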
# Details: not given
# In short: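 Protein-fragment complementation in HEK293T: Venus YFP halves (residues 1-158, 159-239, mutated to IFP1/IFP2) fused to PPARg/SRC-1. 8 h exposure; N/C ratio at 488 nm; DMSO negative control.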
row,SMILES,outcome
1,O=C(NC(=O)c1c(F)cccc1F)Nc1ccc(Oc2ccc(C(F)(F)F)cc2Cl)cc1F,inactive
2,CC1CCCC1.[C-]#[O+].[C-]#[O+].[C-]#[O+].[Mn],inactive
3,CC(=O)C=Cc1ccccc1,inactive
4,CCC(=O)c1ccc(Cl)cc1,inactive
5,CN(C)N,inactive
6,Nc1ccc(Cl)c(Cl)c1,inactive
7,O=C(O)CCl,inactive
8,Nc1cc(Cl)cc(Cl)c1,inactive
9,Cc1ccc(C)c2ccccc12,inactive
10,CC(=O)c1cc2c(cc1C)C(C)(C)C(C)CC2(C)C (centres undefined),inactive
11,c1ccc2c(c1)CCCC2,inactive
12,CCOC(=O)C1OC1(C)c1ccccc1 (centres undefined),inactive
13,CC(C)[C@@H](C(=O)O[C@@H](C#N)c1cccc(Oc2ccccc2)c1)c1ccc(Cl)cc1,inactive
14,CCCCCCCCCCCCCCCC[N+](C)(C)C,inactive

# Biological target: Peroxisome proliferator-activated receptor gamma (Homo sapiens) (UniProt P37231)
# Assay: OT_PPARg_PPARgSRC1_1440: Odyssey Thera (OT) 24-hour Protein-Complementation Assay for Peroxisome Proliferator-activated Receptor Gamma/ SRC-1 Co-activator (AID 2283388);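 also: nuclear to cytoplasmic ratio of reconstituted Venus YFP fluorescence in fixed imaged cells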
# Details: not given
# In short: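 Protein-fragment complementation between PPARg and coactivator SRC-1 was measured by fluorescence imaging in transiently transfected HEK293T cells after 24 h treatment. Signal was quantified as N/C ratio in the 488 nm channel, with DMSO as negative control.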
row,SMILES,outcome
1,O=C(NC(=O)c1c(F)cccc1F)Nc1ccc(Oc2ccc(C(F)(F)F)cc2Cl)cc1F,inactive
2,CC1CCCC1.[C-]#[O+].[C-]#[O+].[C-]#[O+].[Mn],inactive
3,CC(=O)C=Cc1ccccc1,inactive
4,CCC(=O)c1ccc(Cl)cc1,inactive
5,CN(C)N,inactive
6,Nc1ccc(Cl)c(Cl)c1,inactive
7,O=C(O)CCl,inactive
8,Nc1cc(Cl)cc(Cl)c1,inactive
9,Cc1ccc(C)c2ccccc12,inactive
10,CC(=O)c1cc2c(cc1C)C(C)(C)C(C)CC2(C)C (centres undefined),inactive
11,c1ccc2c(c1)CCCC2,inactive
12,CCOC(=O)C1OC1(C)c1ccccc1 (centres undefined),inactive
13,CC(C)[C@@H](C(=O)O[C@@H](C#N)c1cccc(Oc2ccccc2)c1)c1ccc(Cl)cc1,inactive
14,CCCCCCCCCCCCCCCC[N+](C)(C)C,inactive

# Read-out: not listed separately
# Assay: CEETOX_H295R_OHPREG: CeeTox H295R High-throughput Steroidogenesis Assay for OH-Pregnenolone (OHPREG) (AID 2283434; active = hit-call score of the fitted dose curve at least 0.9, where 1 is the maximum; inactive = score below 0.9)
# Details: actives raise or lower the signal
# In short: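 Secreted 17alpha-hydroxypregnenolone measured by HPLC-MS/MS after liquid-liquid extraction. Human adrenal H295R cells received 48 h forskolin (10 uM) stimulation before 48 h chemical exposure at 0.1% final DMSO; MTT viability in same wells; bidirectional fit against DMSO.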
SMILES,AC50,outcome
O=C(NC(=O)c1c(F)cccc1F)Nc1ccc(Oc2ccc(C(F)(F)F)cc2Cl)cc1F,12.4 µM (active),
Nc1ccc(Cl)c(Cl)c1,,inactive
CC(=O)c1cc2c(cc1C)C(C)(C)C(C)CC2(C)C (centres undefined),,inactive
C=CC(=O)OCCO,,inactive

# Read-out: not listed separately
# Assay: CEETOX_H295R_OHPROG: CeeTox H295R High-throughput Steroidogenesis Assay for OH-Progesterone (OHPROG) (AID 2283435; active = hit-call score of the fitted dose curve at least 0.9, where 1 is the maximum; inactive = score below 0.9;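 as to AC50: 17alpha-hydroxyprogesterone secreted into medium measured by HPLC-MS/MS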)
# Details: actives raise or lower the signal
# In short: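 Steps: seed H295R cells and adhere overnight; stimulate with 10 uM forskolin for 48 h; replace with chemical-containing medium (0.1% DMSO) for 48 h; extract medium with MTBE; quantify 17alpha-hydroxyprogesterone by reverse-phase C18 HPLC-MS/MS against a 7-point curve.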
SMILES,AC50,outcome
O=C(NC(=O)c1c(F)cccc1F)Nc1ccc(Oc2ccc(C(F)(F)F)cc2Cl)cc1F,1.37 µM (active),
Nc1ccc(Cl)c(Cl)c1,33.3 µM (active),
CC(=O)c1cc2c(cc1C)C(C)(C)C(C)CC2(C)C (centres undefined),,inactive
C=CC(=O)OCCO,,inactive

# Read-out: not listed separately
# Assay: CEETOX_H295R_PROG: CeeTox H295R High-throughput Steroidogenesis Assay for Progesterone (PROG) (AID 2283442; active = hit-call score of the fitted dose curve at least 0.9, where 1 is the maximum; inactive = score below 0.9;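 also: human H295R adrenal cells primed with 10 µM forskolin before dosing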)
# Details: actives raise or lower the signal
# In short: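 Steps: seed H295R cells and let them adhere overnight; prime 48 h with 10 uM forskolin; dose with compound in DMSO at 0.1% final for 48 h; extract medium steroids with MTBE; measure progesterone by LC-MS/MS. MTT viability was run in the same wells.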
row,SMILES,AC50
1,O=C(NC(=O)c1c(F)cccc1F)Nc1ccc(Oc2ccc(C(F)(F)F)cc2Cl)cc1F,1.28 µM (active)
2,Nc1ccc(Cl)c(Cl)c1,10.7 µM (active)
3,C=CC(=O)OCCO,5.27 µM (active)

# Tested on: not listed separately
# Assay: ATG_XTT_Cytotoxicity: Cytotoxicity Assessment in the Attagene TRANS-FACTORIAL HepG2 Assay (AID 2283584);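 as to AC50: cells exposed to compound for 24 h before reading; active means loss of viability signal versus DMSO baseline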
# Details: not given
# In short: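 Cells: human HepG2, transiently transfected with MRTU reporter constructs. Exposure 24 h. Readout: XTT, cell number. Baseline/neg ctrl DMSO; loss-of-signal scored.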
SMILES,outcome,AC50
O=C(NC(=O)c1c(F)cccc1F)Nc1ccc(Oc2ccc(C(F)(F)F)cc2Cl)cc1F,inactive,
CC1CCCC1.[C-]#[O+].[C-]#[O+].[C-]#[O+].[Mn],inactive,
CC(=O)C=Cc1ccccc1,inactive,
CCC(=O)c1ccc(Cl)cc1,inactive,
C=CC(=O)OC,inactive,
CC(C)CCCCCCCOC(=O)c1ccccc1C(=O)OCCCCCCCC(C)C,inactive,
N#CCNCC#N,inactive,
CN(C)N,inactive,
CN1C[C@H](C(=O)N[C@]2(C)O[C@@]3(O)[C@@H]4CCCN4C(=O)[C@H](Cc4ccccc4)N3C2=O)C=C2c3cccc4[nH]cc(c34)C[C@H]21,inactive,
O=[N+]([O-])C=Cc1ccccc1,,75.7 µM (active)
O=C(O)CCl,inactive,
O=[N+]([O-])c1ccc(Cl)cc1,inactive,
Cc1ccc(C)c2ccccc12,inactive,
C=CCO,inactive,
c1cc(OCC2CO2)ccc1Cc1ccc(OCC2CO2)cc1 (centres undefined),inactive,
C=CC(=O)OCCCCOC(=O)C=C,inactive,
[Cl][Sb]([Cl])[Cl],inactive,
C[C@]12CC[C@H]3[C@@H](CC[C@@]45O[C@@H]4C(O)=C(C#N)C[C@]35C)[C@@H]1CC[C@@H]2O,inactive,
CCCCCCCCCCCCCCCC[N+](C)(C)C,,36.9 µM (active)
